According to PubChem BioAssay (NCATS):
Records with an inconclusive call do not appear. Unmarked numbers belong to inactive results. Calls follow the shape of the dose curve; as a rule, active = well fitted cell-killing curve with a large enough effect; inconclusive = small, poorly fitted or top-dose-only effect; inactive = flat fitted curve, though single readings scatter.

Assay: Cell Viability - LYMP2-021 (AID 974);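 also: compound exposure lasts 24 hours at 37 °C; nearly all actives have a fitted effect of over 55% in size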
Settings: LYMP2-021 lymphoblastoid cells viability; series mostly up to 92.2 µM; activity change, negative = cytotoxicity: at the top concentration
Text: NIH Chemical Genomics Center [NCGC]
NIH Molecular Libraries Screening Centers Network [MLSCN]
National Institutes of Environmental Health Sciences [NIEHS]
National Toxicology Program [NTP]
We have developed a 1536-well cell-based assay for quantitative high throughput screening (qHTS) against a number of cell lines to determine in vitro cytotoxicity of small molecules. This particular assay uses a human lymphoblastoid cell line (LYMP2-021) purchased from Coriell Institute for Medical Research.
NCGC Assay Protocol Summary:
The CellTiter-Glo luminescent cell viability assay (Promega) is a homogeneous method to measure the number of viable cells in culture. The end point readout of this assay is based on quantitation of intracellular ATP, an indicator of metabolic activity, using the luciferase reaction. Luciferase catalyzes the oxidation of beetle Luciferin to oxyluciferin and light in the presence of ATP. The luminescent signal is proportional to amount of ATP present.
Using the CellTiter-Glo luminescent cell viability assay, the amount of cellular ATP was measured in the lymphoblastoid cell line with complete culture medium following compound treatment for 24 hours. The assay was performed in opaque white Kalypsys 1536-well plates. In the screen, tetraoctylammonium bromide was used as positive control. Library compounds were measured for their ability to cause acute toxicity in the cell line, as reflected by a decrease in intracellular ATP levels, in a concentration-dependent manner. […] AC50 values were determined from concentration-response data modeled with the standard Hill equation.
qHTS protocol for CellTiter Glo lymphoblastoid cellular assay
[Step] [Parameter] [Value] [Description]
1. Reagent; 5 uL; 2500 lymphoblastoid cells/well
2. Time; 5 hr; 37 C incubation
4. Controls; 23 nL; Tetraoctylammonium bromide 6.4pM to 92 uM
5. Time; 24 hr; 37 C incubation
6. Reagent; 5 uL; CellTiter Glo reagent
7. Time; 30 min; Room Temperature
8. Detection; Luminescence; Viewlux plate reader
Keywords: cell viability, cytotoxicity, lymphoblastoid cell line, luminescence, NTPHTS, NTPHTS_NCGC, NIEHS, DSSTox, MLSMR, MLSCN, NIH Roadmap, qHTS, NCGC
% is scaled to controls: 0 for no effect and ±100 for the full control effect.

SMILES | activity change, negative = cytotoxicity [%]
Nc1ccc(F)cc1F | 0.808
CCC(C)(C)C(=O)O | -19.9
CC(C)(C)c1ccc(OCC2CO2)cc1 (stereo not given) | -20.3
Cc1ccc2ccccc2c1[N+](=O)[O-] | -2.99
O=C(O)c1ccc(C(=O)O)cc1 | -1.53
CC(C)N=C=NC(C)C | -4.62
CCCOCC(C)O (stereo not given) | -2.38
Cc1cccc(C(=O)O)c1[N+](=O)[O-] | 0.774
CC/C=C1/OC(=O)c2ccccc21 | 0.836
CC(=O)OC(C)=O | -3.02
Cc1cscn1 | -2.07
CO[Si](CCCNCCC[Si](OC)(OC)OC)(OC)OC | 3.3
CC1(N)CCC(C(C)(C)N)CC1 (stereo not given) | -0.496
O=c1[nH][nH]c(=O)c2cc([N+](=O)[O-])ccc12 | -1.92
C=C(C)C(=O)OCCCCCC | 2.93
CCC(C)(C)C | 5.36
c1ccc2n[nH]nc2c1 | -4.57
O=C1C=CCCC1 | -4.49
Cc1cccc(C(=O)O)c1 | 0.0914
O=Cc1ccccc1Cl | 1.09

SMILES | activity change, negative = cytotoxicity [%]
CC(C)C=O | -3.29
CNc1ccc([N+](=O)[O-])cc1 | 1.96
O=P(O)(OCc1ccccc1)OCc1ccccc1 | -5.48
Nc1ccc(Cl)cc1[N+](=O)[O-] | 0.126
Cc1ccc2cccnc2c1 | -2.57
COc1ccc(N)c(OC)c1 | -6.11
CCCCCCC(=O)O | -5.55
ClCCl | -0.0471
c1ccsc1 | -2.79
CSCCC=O | -3.47
Cc1ccc2nc(-c3ccc(N)cc3)sc2c1S(=O)(=O)O | -5.09
O=[N+]([O-])c1ccc2nc[nH]c2c1 | -0.143
CC(=O)Nc1ccccc1C | -2.4
O=C(O)CCSSCCC(=O)O | -2.09
C=Cc1ccccc1C=C | -8.64
S=C([S-])NCCNC(=S)[S-].[Zn+2] | -13.1
CCOC(=O)C(C)C(C)=O (stereo not given) | -4.6
Cc1ccc(C)cc1 | -5.62
Nc1nc2ccccc2[nH]1 | -13.9
CCOc1cc(OCC)c(C(C)=O)cc1OCC | 2.57
